Assay outcomes (PubChem BioAssay)
This is one part of a sample in which hits are shown more often than they occur.
Pf Dd2 inh – blocks in vitro growth of P. falciparum Dd2 | P. falciparum Dd2 growth, SYBR Green, 72 h | Potency, µM (doses to about 28.9 µM), inactives show at the highest dose activity, negative = inhibition, most hits filed as inhibitors | 120,000 tested, 4.3% active; active = well fitted inhibition curve with a large enough effect;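 note: plate controls were DMSO vehicle for no effect and reference drug for full effect; nearly all actives have a fitted effect of over 65% in size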
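Infected erythrocytes (Dd2, 0.3% parasitemia, 2.5% hematocrit final) are added to compound in RPMI-1640/Albumax II medium, grown 72 h at 37C in low oxygen, then lysed with saponin/Triton-X containing SYBR Green and read by fluorescence.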
Numbers without * were called inactive; ! = a repeat was not active; [ ] = another dose, or the depositor's remark. Potency is the fitted concentration of half-maximal effect.

Results for CC(C)N(C)Cc1nnnn1CC(=O)N1CCCC(OCc2ccccn2)C1 (configuration not stated) ?
Pf Dd2 inh: -11%

Results for COc1ccccc1-c1[nH]nc2ncc(-c3cccc(O)c3)nc12 ?
Pf Dd2 inh: inactive

How did O=C1Nc2ccccc2OCC12CCN([S+](=O)([O-])c1ccccc1)CC2 do in these assays?
Pf Dd2 inh: 9%

How did COCc1nc2nc(-c3ccccc3)c(-c3ccc(OC)cc3)cc2n1C do in these assays?
Pf Dd2 inh: inactive

Results for Cc1ncc(CO)c2c1Oc1nc(-c3ccccc3)nc(SCC(=O)Nc3cccc(C(F)(F)F)c3)c1C2 ?
Pf Dd2 inh: inactive

Results for Cc1ccc(C(=O)N[C@@H]2CN(c3ncccn3)C[C@H]2CO)cn1 ?
Pf Dd2 inh: -23%

Results for O=C(CC1CCCCN(Cc2ccccc2)C1=O)NCc1cccnc1 (configuration not stated) ?
Pf Dd2 inh: -13%

What do the screens show for `Cc1ccccc1Cn1cc(-c2ccncc2)cc1C(=O)N1CCN(c2ccccc2)CC1`?
Pf Dd2 inh: 3.5µM*

Results for CN1CCN(C(=O)[C@@H]2CCC[C@@H](NC(=O)c3nc4ccccc4s3)CN(C)C(=O)C2)CC1 ?
Pf Dd2 inh: 5%

Results for CCc1ccc(CNC(=O)c2ccc(-n3c(C)cc4c3CCC(C)C4)cc2)cc1 (configuration not stated) ?
Pf Dd2 inh: 13µM*

How did O=C(c1ccc(F)c(Cl)c1)N1CCC2(CC1)CC(O)CCO2 (configuration not stated) do in these assays?
Pf Dd2 inh: 20%

What do the screens show for `O=C([C@@H]1C[C@@H](O)[C@H](O)[C@@H]2NC(=S)N(c3ccc(F)cc3)[C@@H]21)N1CCCCC1`?
Pf Dd2 inh: -19%[44.1 µM]

Results for COc1ccc(Cl)cc1NC(=O)N1CCC(CN2CCCCCC2)CC1 ?
Pf Dd2 inh: -11%

What do the screens show for `CC(C)Cc1cc(C[C@@H]2C[C@H](NC3CCOCC3)C2(C)C)no1`?
Pf Dd2 inh: inactive

How did CN(C)c1nc2c(c(=O)[nH]1)CCN(Cc1ccccc1Cl)CC2 do in these assays?
Pf Dd2 inh: -20%[5.79 µM]

Results for Cc1cc(C)c2c(N)c(C(=O)Nc3ccccc3C(F)(F)F)sc2n1 ?
Pf Dd2 inh: 19%

How did COc1ccc(-n2cccn2)c(CN2CC[C@H](CO)[C@H](O)C2)c1 do in these assays?
Pf Dd2 inh: inactive

What do the screens show for `CS(=O)(=O)N1CCCN(Cc2cn[nH]c2-c2ccc(F)cc2)CCNC(=O)CC1c1ccccc1` (configuration not stated)?
Pf Dd2 inh: inactive

How did C[C@H](C(=O)N1Cc2ccccc2CC2(CCN(Cc3ccncc3)C2)C1)c1ccccc1 (some centres not stated) do in these assays?
Pf Dd2 inh: 10µM*

Results for Cc1nnc(-c2cc(C(=O)NCc3ccco3)ccn2)n1Cc1cccnc1 ?
Pf Dd2 inh: -14%[44.1 µM]

How did Cc1cc(NC(=O)CN2C(=O)c3cccnc3Sc3ccccc32)ccc1Br do in these assays?
Pf Dd2 inh: 11µM*

Results for CN1[C@@H](CCC(=O)NCc2ccc(F)cc2)CNC(=O)[C@@H]2[C@H]1CCN2Cc1cccs1 ?
Pf Dd2 inh: -1%

What do the screens show for `CN1CC[C@H]2CN(C(=O)c3cn(-c4ccccc4)nn3)C[C@@]2(C(=O)O)C1`?
Pf Dd2 inh: 3%

What do the screens show for `COc1ccc(-c2cc(C[C@H]3CNCC[C@H]3CC(=O)NC(C)C)no2)cc1`?
Pf Dd2 inh: inactive

What do the screens show for `COc1c(C)cnc(Cn2c(-c3ccccc3)nc(C)c(CCO)c2=O)c1C`?
Pf Dd2 inh: -6%

Results for CC(C)c1nc2c(c(-c3ccc(O)cc3)n1)CCN(C(=O)c1ccc(F)cc1)CC2 ?
Pf Dd2 inh: -6%

What do the screens show for `COc1ccccc1NC(=O)CSc1nc(-c2cccc(Cl)c2)nc2c1Cc1c(CO)cnc(C)c1O2`?
Pf Dd2 inh: 7%

How did O=C([C@H]1C[C@@H](F)CN1C(=O)c1ccc(Cl)cc1)N1CCOCC1 do in these assays?
Pf Dd2 inh: 41%

Results for Cc1ccc(-c2nc(C(=O)NCc3ccco3)no2)cc1 ?
Pf Dd2 inh: inactive

How did COCc1nnc2n1CCC(NC(=O)CCc1ccc(OC)cc1)CC2 (configuration not stated) do in these assays?
Pf Dd2 inh: 17%

How did CN(C)CCN(C)CC[C@H]1CN(C(=O)c2ccc(F)cc2)CC[C@H]1CC(=O)O do in these assays?
Pf Dd2 inh: -11%[44.1 µM]

Results for COc1ccc(C2C(C(N)=O)=C(C)Nc3nc(-c4ccccc4Cl)nn32)cc1 (configuration not stated) ?
Pf Dd2 inh: -22%

How did COc1cc(-c2nc(-c3c(C)noc3C)cc3cc(C)oc23)ccn1 do in these assays?
Pf Dd2 inh: 11µM*

Results for O=C(Nc1ccccc1Cl)N1CCC(Oc2ncccc2C(=O)N2CCOCC2)C1 (configuration not stated) ?
Pf Dd2 inh: inactive

Results for COc1ccc2c(CNC3CCCCCC3)c(C(=O)O)n(Cc3ccc(C)cc3)c2c1 ?
Pf Dd2 inh: 8.9µM*

Results for Cc1ccccc1Cn1c(SCc2ccc(C(=O)NC(C)c3ccccc3)cc2)nc2ccncc21 (configuration not stated) ?
Pf Dd2 inh: 6.3µM*

What do the screens show for `Cc1ccc(C(=O)N2CCN(C(=O)c3nnn4c3COC(c3ccc(F)cc3)C4)CC2)cc1C` (configuration not stated)?
Pf Dd2 inh: 7.1µM*

Results for Cc1noc(C)c1CN1CCN(c2ccc(F)cc2)CC1 ?
Pf Dd2 inh: -13%

What do the screens show for `O=C1N(c2ccccc2)c2ccccc2C12CCN([S+](=O)([O-])c1ccccc1)C2` (configuration not stated)?
Pf Dd2 inh: 7.9µM*

What do the screens show for `O=C(Nc1ccc(F)cc1)N1CCCC(Cn2c(C3CC3)nc3cccnc32)C1` (configuration not stated)?
Pf Dd2 inh: inactive

What do the screens show for `Cc1cc(C[C@@H]2COC[C@@H]2NC(=O)Cn2nc(C)n(-c3ccccc3)c2=O)on1`?
Pf Dd2 inh: -3%

What do the screens show for `Cc1nccn1C(C)CN1C(=O)NC2(CCNCC2)C1=O` (configuration not stated)?
Pf Dd2 inh: -2%

How did Fc1ccc(Nc2nc(-c3cccc(Cl)c3)c3c(n2)-c2ccccc2OC3)c(F)c1 do in these assays?
Pf Dd2 inh: -15%

What do the screens show for `Cc1oc(-c2cccc(C(F)(F)F)c2)nc1CN1CCCC(CO)C1` (configuration not stated)?
Pf Dd2 inh: 11µM*

Results for Cc1cccc2c1nc1n2[C@@H](CNCc2nc3ccccc3n2C)COC1 ?
Pf Dd2 inh: -18%[44.1 µM]

Results for O=C(NC1CC1)C1CCN(C(=O)N2CC3CC(C2)[C@H]2CCCC(=O)N2C3)CC1 (some centres not stated) ?
Pf Dd2 inh: -12%

Results for O=C(c1ccc(F)cc1Cl)N1C[C@@H](CO)[C@H](c2ccccn2)C1 ?
Pf Dd2 inh: 3%

What do the screens show for `O=c1[nH]c(C2CCN(Cc3ccc(-c4cccnc4)cc3)CC2)nc2ccc(F)cc12`?
Pf Dd2 inh: 4.5µM*!

How did CCn1cc(C(=O)N2CCC3(CC2)CN(Cc2ccccc2)CC3CO)cn1 (configuration not stated) do in these assays?
Pf Dd2 inh: 7%

What do the screens show for `COC(=O)c1cc2n(n1)CCN(C(=O)CCc1cccc(OC)c1)C2`?
Pf Dd2 inh: -14%

How did Cc1ccc(CN2C(=O)[C@@H]3C[C@@H](O)CN3C3(CN(Cc4ccccc4Cl)C3)C2=O)o1 do in these assays?
Pf Dd2 inh: -23%[44.1 µM]

Results for CC(C)N1C[C@H](O)C[C@H]1c1nc(-c2cccc([N+](=O)[O-])c2)no1 ?
Pf Dd2 inh: -12%[44.1 µM]

How did CCN1CCN(C(=O)c2ccc3c(c2)N(Cc2ccc(Cl)cc2)C(=O)c2ccccc2S3=O)CC1 (configuration not stated) do in these assays?
Pf Dd2 inh: 0.5µM*

Results for CCOc1ccccc1NC(=O)N1CC(c2nnc(-c3ccncc3)o2)C2(CCOCC2)C1 (configuration not stated) ?
Pf Dd2 inh: 2%

What do the screens show for `COc1ccc(OC)c(S(=O)(=O)N[C@H]2CO[C@H]3[C@@H]2OC[C@H]3OC(=O)Nc2ccc(Oc3ccccc3)cc2)c1`?
Pf Dd2 inh: -24%
